# What was measured:
# [1] = biological target: High affinity nerve growth factor receptor (Homo sapiens) (UniProt P04629); conditions: at 1 µM;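 further: each value is the mean percent inhibition of TRKA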
# [2] = biological target: BDNF/NT-3 growth factors receptor (Homo sapiens) (UniProt Q16620); conditions: at 0.1 µM
# [3] = biological target: BDNF/NT-3 growth factors receptor (Homo sapiens) (UniProt Q16620); conditions: at 1 µM
# [4] = biological target: NT-3 growth factor receptor (Homo sapiens) (UniProt Q16288); conditions: at 0.1 µM
# Sequence of NT-3 growth factor receptor (Homo sapiens) (Q16288 32-839 limits assumed): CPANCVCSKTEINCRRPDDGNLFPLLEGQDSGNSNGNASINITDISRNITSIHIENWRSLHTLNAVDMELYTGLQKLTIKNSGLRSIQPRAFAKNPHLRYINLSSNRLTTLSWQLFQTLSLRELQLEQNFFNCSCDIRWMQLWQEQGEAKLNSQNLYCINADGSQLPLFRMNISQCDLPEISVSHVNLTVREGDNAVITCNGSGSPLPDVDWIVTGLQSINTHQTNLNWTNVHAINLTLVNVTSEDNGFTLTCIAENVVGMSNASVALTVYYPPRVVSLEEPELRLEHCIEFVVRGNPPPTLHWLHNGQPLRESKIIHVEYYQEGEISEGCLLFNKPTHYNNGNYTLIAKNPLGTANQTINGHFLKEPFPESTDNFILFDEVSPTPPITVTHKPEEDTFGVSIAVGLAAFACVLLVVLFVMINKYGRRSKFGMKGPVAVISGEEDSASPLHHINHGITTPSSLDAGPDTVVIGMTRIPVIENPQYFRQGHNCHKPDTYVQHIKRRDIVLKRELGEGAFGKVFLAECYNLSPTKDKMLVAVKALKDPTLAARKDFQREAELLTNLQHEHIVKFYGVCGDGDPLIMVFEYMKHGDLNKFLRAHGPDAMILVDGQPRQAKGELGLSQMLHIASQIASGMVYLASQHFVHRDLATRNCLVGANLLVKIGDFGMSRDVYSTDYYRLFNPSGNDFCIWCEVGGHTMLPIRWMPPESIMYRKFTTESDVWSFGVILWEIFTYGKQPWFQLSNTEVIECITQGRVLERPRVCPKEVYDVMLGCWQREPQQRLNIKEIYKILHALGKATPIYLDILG
# [5] = biological target: NT-3 growth factor receptor (Homo sapiens) (UniProt Q16288); conditions: at 1 µM
# [6] = biological target: T1, Tyrosine-protein kinase TXK (Homo sapiens) (UniProt P42681); conditions: at 0.1 µM
# T1 sequence (whole entry): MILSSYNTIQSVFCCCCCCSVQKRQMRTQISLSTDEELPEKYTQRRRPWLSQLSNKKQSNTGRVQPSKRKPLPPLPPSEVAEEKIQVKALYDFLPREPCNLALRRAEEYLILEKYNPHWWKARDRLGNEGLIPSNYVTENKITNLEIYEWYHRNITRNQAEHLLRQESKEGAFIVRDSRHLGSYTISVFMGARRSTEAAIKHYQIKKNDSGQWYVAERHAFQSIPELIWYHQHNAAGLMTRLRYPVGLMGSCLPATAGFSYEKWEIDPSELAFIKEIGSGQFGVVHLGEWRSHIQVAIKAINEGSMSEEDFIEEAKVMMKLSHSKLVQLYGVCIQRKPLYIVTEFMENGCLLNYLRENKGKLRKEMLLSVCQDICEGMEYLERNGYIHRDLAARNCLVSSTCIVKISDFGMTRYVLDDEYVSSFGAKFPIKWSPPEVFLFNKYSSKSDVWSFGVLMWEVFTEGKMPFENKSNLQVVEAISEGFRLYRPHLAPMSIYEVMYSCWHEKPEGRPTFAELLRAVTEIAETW
# [7] = biological target: T1, Tyrosine-protein kinase TXK (Homo sapiens); conditions: at 1 µM
# [8] = biological target: Non-receptor tyrosine-protein kinase TYK2 (Homo sapiens) (UniProt P29597); conditions: at 0.1 µM;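 further: each value is a mean of the inhibition readings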
# [9] = biological target: T2, Dual specificity protein kinase TTK (Homo sapiens) (UniProt P33981); conditions: at 1 µM;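 further: reported figures are mean TTK inhibition at 1 µM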
# T2 sequence (whole entry): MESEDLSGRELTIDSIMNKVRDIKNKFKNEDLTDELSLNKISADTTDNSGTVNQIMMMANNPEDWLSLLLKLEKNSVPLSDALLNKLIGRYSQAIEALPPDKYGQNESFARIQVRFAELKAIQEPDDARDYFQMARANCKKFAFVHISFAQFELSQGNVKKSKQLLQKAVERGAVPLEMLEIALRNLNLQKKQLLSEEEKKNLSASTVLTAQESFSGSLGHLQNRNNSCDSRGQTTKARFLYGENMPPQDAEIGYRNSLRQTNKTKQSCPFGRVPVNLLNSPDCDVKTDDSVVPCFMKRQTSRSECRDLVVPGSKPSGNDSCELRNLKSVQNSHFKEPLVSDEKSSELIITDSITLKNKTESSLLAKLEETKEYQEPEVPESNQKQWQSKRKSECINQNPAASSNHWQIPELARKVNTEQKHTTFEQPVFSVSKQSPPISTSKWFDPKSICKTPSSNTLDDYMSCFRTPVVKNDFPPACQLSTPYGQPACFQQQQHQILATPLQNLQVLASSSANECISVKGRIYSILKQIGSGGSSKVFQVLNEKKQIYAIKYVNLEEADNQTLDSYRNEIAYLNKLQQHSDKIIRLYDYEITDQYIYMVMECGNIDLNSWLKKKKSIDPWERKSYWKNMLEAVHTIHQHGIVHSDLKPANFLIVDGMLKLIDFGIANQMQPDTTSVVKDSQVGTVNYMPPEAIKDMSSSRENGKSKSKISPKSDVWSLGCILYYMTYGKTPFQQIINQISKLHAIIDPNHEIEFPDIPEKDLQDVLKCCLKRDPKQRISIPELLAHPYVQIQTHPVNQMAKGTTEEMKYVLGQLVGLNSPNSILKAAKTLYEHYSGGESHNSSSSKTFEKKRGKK
# [10] = biological target: T3, Aurora kinase A (Homo sapiens) (UniProt O14965); conditions: at 0.1 µM
# T3 sequence (whole entry): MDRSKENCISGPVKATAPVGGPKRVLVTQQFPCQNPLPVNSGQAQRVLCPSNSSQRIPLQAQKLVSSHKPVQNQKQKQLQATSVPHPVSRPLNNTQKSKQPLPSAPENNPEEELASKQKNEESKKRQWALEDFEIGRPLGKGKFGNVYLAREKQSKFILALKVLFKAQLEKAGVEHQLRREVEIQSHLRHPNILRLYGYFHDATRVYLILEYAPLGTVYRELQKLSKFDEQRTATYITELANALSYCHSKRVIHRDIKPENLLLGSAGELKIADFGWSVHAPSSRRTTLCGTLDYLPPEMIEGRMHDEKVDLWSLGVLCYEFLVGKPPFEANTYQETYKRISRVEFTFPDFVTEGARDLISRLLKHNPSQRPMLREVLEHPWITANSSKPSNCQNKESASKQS
# [11] = biological target: T3, Aurora kinase A (Homo sapiens); conditions: at 1 µM
# [12] = biological target: Aurora kinase B (Homo sapiens) (UniProt Q96GD4); conditions: at 0.1 µM
# Sequence of Aurora kinase B (Homo sapiens) (Q96GD4 whole entry): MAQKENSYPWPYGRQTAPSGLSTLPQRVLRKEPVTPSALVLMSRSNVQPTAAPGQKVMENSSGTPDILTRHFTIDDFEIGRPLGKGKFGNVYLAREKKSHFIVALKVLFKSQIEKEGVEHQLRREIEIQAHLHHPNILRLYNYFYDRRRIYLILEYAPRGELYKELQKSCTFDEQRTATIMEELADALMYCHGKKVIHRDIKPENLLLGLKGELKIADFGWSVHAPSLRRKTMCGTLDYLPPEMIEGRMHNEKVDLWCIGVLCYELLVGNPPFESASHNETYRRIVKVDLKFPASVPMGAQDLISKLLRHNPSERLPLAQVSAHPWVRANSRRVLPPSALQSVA
# [13] = biological target: Aurora kinase B (Homo sapiens) (UniProt Q96GD4); conditions: at 1 µM
# [14] = biological target: T4, Aurora kinase C (Homo sapiens) (UniProt Q9UQB9); conditions: at 0.1 µM
# T4 sequence (whole entry): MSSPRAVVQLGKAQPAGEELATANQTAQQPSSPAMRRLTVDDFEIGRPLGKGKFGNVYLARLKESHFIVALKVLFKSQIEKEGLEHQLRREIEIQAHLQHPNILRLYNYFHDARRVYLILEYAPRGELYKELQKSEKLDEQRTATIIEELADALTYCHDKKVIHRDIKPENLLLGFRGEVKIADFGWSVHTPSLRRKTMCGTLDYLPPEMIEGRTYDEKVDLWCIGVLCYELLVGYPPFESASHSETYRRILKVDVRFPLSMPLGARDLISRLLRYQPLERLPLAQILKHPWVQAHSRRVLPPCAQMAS
# [15] = biological target: T4, Aurora kinase C (Homo sapiens); conditions: at 1 µM
# [16] = biological target: Serine/threonine-protein kinase 10 (Homo sapiens) (UniProt O94804); conditions: at 0.1 µM
# Sequence of Serine/threonine-protein kinase 10 (Homo sapiens) (O94804 whole entry, looked up): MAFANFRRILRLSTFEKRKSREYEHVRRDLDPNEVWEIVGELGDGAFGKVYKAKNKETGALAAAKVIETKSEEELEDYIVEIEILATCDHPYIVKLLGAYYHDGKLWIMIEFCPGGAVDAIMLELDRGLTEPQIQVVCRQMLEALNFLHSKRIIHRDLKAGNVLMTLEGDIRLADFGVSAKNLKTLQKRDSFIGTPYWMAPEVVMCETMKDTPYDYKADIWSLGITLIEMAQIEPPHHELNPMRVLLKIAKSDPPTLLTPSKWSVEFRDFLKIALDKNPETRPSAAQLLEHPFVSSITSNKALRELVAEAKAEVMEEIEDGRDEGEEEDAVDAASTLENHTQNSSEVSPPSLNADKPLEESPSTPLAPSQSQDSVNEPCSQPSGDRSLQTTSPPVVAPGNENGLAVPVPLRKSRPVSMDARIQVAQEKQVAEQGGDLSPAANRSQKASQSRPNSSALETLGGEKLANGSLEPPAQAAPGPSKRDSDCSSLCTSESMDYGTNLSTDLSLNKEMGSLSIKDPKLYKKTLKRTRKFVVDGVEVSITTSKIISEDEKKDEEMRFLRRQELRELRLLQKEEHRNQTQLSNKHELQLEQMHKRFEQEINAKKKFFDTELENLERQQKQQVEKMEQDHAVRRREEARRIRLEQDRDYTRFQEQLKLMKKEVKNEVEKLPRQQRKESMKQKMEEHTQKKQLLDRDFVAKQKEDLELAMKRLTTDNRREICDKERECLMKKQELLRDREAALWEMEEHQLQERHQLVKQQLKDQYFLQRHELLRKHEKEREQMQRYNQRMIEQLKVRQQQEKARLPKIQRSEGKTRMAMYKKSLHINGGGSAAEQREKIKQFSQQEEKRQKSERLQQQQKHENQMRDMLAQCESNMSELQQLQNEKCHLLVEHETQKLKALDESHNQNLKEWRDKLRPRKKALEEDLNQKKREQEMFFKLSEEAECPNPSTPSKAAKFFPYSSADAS
# [17] = biological target: Serine/threonine-protein kinase 10 (Homo sapiens) (UniProt O94804); conditions: at 1 µM
# [18] = biological target: T5, Mitogen-activated protein kinase kinase kinase kinase 2 (Homo sapiens) (UniProt Q12851); conditions: at 0.1 µM
# T5 sequence (whole entry): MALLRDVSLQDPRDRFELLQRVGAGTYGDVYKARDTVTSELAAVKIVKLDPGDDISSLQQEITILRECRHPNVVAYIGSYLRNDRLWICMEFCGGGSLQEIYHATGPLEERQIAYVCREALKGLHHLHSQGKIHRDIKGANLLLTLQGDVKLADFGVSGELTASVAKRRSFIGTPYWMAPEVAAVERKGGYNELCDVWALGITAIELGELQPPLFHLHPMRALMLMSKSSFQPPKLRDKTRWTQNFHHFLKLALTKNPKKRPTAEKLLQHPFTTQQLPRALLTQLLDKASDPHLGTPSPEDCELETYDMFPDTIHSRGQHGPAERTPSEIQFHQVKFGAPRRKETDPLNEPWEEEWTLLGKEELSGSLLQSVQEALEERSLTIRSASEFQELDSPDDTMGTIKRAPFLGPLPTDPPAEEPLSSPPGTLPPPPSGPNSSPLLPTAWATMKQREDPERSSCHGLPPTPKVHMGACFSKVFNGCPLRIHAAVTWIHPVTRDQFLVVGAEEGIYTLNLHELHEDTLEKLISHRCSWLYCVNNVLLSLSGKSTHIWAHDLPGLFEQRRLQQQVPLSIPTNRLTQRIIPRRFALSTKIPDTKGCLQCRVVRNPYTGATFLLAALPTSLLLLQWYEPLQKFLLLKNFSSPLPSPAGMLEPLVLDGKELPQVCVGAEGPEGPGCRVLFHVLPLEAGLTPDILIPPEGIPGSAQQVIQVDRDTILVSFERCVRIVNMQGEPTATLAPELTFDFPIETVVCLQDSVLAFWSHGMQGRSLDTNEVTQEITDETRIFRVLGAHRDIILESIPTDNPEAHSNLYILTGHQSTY
# [19] = biological target: T5, Mitogen-activated protein kinase kinase kinase kinase 2 (Homo sapiens); conditions: at 1 µM
# [20] = biological target: Mitogen-activated protein kinase kinase kinase kinase 4 (Homo sapiens) (UniProt O95819); conditions: at 0.1 µM
# Sequence of Mitogen-activated protein kinase kinase kinase kinase 4 (Homo sapiens) (O95819 2-1239 limits assumed): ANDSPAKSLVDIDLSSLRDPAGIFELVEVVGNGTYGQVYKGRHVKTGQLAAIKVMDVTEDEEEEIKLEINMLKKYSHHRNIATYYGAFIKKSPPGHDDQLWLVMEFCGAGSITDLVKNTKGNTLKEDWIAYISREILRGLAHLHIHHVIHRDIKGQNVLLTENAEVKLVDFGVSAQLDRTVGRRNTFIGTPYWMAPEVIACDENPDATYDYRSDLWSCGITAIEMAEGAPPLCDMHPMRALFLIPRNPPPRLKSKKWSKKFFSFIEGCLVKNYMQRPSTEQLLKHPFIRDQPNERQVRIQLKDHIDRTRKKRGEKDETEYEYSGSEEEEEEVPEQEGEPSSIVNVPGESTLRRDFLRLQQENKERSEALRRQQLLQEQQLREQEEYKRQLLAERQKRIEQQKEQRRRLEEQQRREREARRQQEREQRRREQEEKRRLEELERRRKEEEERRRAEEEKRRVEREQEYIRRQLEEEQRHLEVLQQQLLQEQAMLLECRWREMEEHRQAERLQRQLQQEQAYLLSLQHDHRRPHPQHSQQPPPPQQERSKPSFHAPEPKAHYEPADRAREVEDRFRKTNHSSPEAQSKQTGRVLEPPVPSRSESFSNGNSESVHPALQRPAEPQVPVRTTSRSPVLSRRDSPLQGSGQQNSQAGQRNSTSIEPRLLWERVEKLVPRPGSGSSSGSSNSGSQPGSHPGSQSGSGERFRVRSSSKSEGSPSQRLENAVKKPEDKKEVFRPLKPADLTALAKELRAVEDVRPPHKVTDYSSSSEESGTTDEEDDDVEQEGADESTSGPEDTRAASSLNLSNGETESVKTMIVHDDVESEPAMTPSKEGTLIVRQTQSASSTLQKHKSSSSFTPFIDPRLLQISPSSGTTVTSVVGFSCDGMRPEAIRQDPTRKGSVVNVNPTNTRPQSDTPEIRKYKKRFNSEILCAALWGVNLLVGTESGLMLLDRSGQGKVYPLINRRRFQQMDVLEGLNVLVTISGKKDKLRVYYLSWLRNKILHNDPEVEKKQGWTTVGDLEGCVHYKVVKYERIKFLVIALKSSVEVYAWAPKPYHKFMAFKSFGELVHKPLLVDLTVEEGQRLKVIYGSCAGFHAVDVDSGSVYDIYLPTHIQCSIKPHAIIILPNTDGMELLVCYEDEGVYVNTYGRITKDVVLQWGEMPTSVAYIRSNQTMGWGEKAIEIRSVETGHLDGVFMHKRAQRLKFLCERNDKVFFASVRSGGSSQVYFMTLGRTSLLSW
# Sequence of BDNF/NT-3 growth factors receptor (Homo sapiens) (Q16620 32-822 limits assumed): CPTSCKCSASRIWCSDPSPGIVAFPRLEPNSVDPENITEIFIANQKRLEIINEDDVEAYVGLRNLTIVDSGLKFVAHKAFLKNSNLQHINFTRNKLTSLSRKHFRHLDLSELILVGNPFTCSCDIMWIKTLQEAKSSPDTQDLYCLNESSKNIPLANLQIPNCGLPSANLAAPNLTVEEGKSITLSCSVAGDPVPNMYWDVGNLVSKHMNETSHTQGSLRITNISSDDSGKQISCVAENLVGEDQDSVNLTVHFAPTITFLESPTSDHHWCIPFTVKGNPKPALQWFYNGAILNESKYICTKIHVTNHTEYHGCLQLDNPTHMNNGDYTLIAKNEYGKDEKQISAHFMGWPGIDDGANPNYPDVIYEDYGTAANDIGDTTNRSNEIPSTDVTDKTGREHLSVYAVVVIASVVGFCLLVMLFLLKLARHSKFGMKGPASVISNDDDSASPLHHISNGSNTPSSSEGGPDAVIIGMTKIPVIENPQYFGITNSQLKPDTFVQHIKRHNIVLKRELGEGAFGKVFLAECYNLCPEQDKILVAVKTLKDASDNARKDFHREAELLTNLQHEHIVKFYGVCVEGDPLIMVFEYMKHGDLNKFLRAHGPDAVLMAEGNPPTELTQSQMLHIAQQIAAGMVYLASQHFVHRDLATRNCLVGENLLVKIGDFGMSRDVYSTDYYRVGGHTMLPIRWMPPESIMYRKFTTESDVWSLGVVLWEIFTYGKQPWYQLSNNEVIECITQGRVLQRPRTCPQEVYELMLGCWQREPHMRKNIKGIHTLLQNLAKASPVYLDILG
# Sequence of High affinity nerve growth factor receptor (Homo sapiens) (P04629 33-796 limits assumed): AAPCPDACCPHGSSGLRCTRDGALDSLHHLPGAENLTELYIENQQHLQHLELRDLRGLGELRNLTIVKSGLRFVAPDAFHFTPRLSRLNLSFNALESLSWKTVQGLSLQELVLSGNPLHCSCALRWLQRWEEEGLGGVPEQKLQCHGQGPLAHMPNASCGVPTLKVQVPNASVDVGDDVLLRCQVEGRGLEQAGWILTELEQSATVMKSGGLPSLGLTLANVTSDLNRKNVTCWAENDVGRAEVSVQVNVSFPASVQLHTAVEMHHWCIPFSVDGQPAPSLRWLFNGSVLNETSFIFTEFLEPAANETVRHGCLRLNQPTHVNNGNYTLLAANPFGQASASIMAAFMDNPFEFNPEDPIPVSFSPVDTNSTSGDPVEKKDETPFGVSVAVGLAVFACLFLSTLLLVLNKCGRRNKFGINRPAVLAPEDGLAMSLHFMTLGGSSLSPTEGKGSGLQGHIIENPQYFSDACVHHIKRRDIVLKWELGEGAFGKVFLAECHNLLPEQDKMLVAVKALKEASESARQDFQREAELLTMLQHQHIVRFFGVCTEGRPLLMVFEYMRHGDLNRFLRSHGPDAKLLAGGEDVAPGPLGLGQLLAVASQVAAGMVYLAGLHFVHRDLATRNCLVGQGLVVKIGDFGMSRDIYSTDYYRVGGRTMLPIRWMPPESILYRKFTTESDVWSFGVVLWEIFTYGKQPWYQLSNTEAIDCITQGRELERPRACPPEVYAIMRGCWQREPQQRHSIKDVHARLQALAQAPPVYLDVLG
SMILES,inhibition [1] [%],inhibition [2] [%],inhibition [3] [%],inhibition [4] [%],inhibition [5] [%],inhibition [6] [%],inhibition [7] [%],inhibition [8] [%],inhibition [9] [%],inhibition [10] [%],inhibition [11] [%],inhibition [12] [%],inhibition [13] [%],inhibition [14] [%],inhibition [15] [%],inhibition [16] [%],inhibition [17] [%],inhibition [18] [%],inhibition [19] [%],inhibition [20] [%]
[O-][S+]1CCN(Cc2ccc(-c3ccc4ncnc(Nc5ccc(OCc6ccccc6)c(Cl)c5)c4c3)o2)CC1,3.75,1.6,2.14,0.66,0.36,0.16,2.65,-1.17,8.12,1.75,2.75,3.28,5.05,-0.09,1.6,3.93,12.3,-0.35,1.53,0.26
COc1cccc(-n2ncc3c(N/N=C/c4ccc(C)cc4)ncnc32)c1,5.28,3.97,5.08,3.96,2.64,7.7,7.5,-1.37,19.1,3.98,11.8,4.27,6.65,1.92,4.66,5.12,10.9,0.91,4.23,4.74
COC(=O)Nc1nc2cc(Oc3ccc(NC(=O)Nc4cccc(Br)c4)cc3)ccc2[nH]1,55.6,19.7,32.5,20.9,38.8,2.73,4.17,0.49,8.12,0.95,7.48,8.64,21,11.4,42.5,20.5,34.2,3.41,10.2,3.09

# — ChEMBL document CHEMBL1961873, “Compounds: GSK PKIS; Assays: Nanosyn kinase panel” (2012)
